FECH block: human FECH heme synthesis enzyme inhibition | AID 1671448 | calls only at 10 µM (by protocol) | 20,000 tested, 3.3% active | P22830 | purified FECH, Ni-mesoporphyrin absorbance 550 nm;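 active = enzyme reaction rate more than 3 SD below the solvent-only control wells on the same plate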;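 also: lower slope than DMSO wells means FECH inhibition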
Target sequence (P22830 whole entry, looked up): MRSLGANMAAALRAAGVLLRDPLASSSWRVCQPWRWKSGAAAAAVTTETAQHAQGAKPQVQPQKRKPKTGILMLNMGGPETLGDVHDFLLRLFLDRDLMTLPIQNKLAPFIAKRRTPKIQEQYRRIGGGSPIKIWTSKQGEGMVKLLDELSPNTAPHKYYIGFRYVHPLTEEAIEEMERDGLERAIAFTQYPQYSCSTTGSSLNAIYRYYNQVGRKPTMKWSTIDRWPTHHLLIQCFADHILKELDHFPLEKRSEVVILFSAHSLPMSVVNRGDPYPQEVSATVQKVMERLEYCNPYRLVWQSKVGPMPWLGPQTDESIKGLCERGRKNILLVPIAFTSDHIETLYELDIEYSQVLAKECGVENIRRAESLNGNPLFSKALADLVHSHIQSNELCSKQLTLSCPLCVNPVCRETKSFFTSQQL
* = called active by the depositor; i = inactive; + = active, no number. This is one part of a sample in which hits are shown more often than they occur.

SMILES	FECH block
Cc1nc2c(c(N(C)Cc3cc(C4CC4)n[nH]3)n1)CCNC2	i
O=C(c1cn(-c2ccccc2)nn1)N1CCN(CCn2cncn2)CC1	i
CCOc1ccc(NC(=O)c2cc(-c3ccc(OC)c(S(N)(=O)=O)c3)n[nH]2)cc1	i
O=c1c2c(nc3nc(CNc4ccccc4)[nH]n13)CCC2	+
NS(=O)(=O)c1ccc(NC(=O)c2nn(-c3cccc(Cl)c3)ccc2=O)cc1	i
COc1ccc(S(N)(=O)=O)cc1-c1noc(C2CCCCC2)n1	i
COc1cccc(C(=O)Nc2cccc(OCc3cc(=O)n4cc(Cl)ccc4n3)c2)c1	i
COc1ccc(CNc2nc3nc(CNc4ccc(OC)cc4)cc(=O)n3[nH]2)cc1	i
NC(=O)c1ccnc(N2CCC(N3CCCC(C(=O)N4CCOCC4)C3)CC2)c1 (stereo unspecified)	i
O=C(Nc1nc2n(n1)C(c1c(F)cccc1Cl)C=C(c1ccccc1)N2)c1ccco1 (stereo unspecified)	i
Cc1ccc(NC(=O)CN2CCCC(OCc3ccccn3)C2)cc1C (stereo unspecified)	+
CCc1ccc(Cn2c(CNS(=O)(=O)c3ccc(C)cc3)nc3cccnc32)cc1	i
COc1ccc(C(=O)N2CCc3c(c(C(=O)NCc4ccccc4)nn3C)C2)cc1	i
CCc1cccc(NC(=O)CSc2cc(Oc3cc(C)cc(C)c3)ncn2)c1	+
CCc1nc(OCC(=O)NCc2cccc(Br)c2)c2c(C)c(C)oc2n1	i
CCCc1c(C)nc2ncnn2c1Sc1ccc(NC(=O)c2ccc(OC)c(OC)c2)cc1	+
c1cc2c(c(-n3ccnc3C3CCOC3)c1)CCCC2 (stereo unspecified)	i
COc1cc(NC(=O)CCc2c(C)nn(-c3cc(N4CCCC4)ncn3)c2C)cc(OC)c1	i
COc1ccc(OC)c(NC(=O)c2nc3ccccc3n(C)c2=O)c1	i
Cc1cccc(N(Cc2nc3nc(C)cc(C)n3n2)C(=O)c2ccco2)c1	i
NS(=O)(=O)c1ccc(S(=O)(=O)N2CCCC(C(=O)O)C2)cc1 (stereo unspecified)	i
COc1ccc(N2C(=O)CCS2(=O)=O)cc1S(=O)(=O)NCc1ccccc1	i

Screening data (PubChem BioAssay)
